# Experimental data as given in ChEMBL document CHEMBL3988442, “University of Dundee, Small-Polar-MMV Screening Library” (2021).
# The campaign covered roughly 53,000 compounds. About 900 (1.7%) showed an effect of 50% or more. Shown is part of a subset that was picked to be rich in strong results.
# System: Mycobacterium tuberculosis
# Assay: Cornell - Phenotypic assay to identify agents that inhibit growth of Mycobacterium tuberculosis
# Type: functional
# Design: scale not given: direction of the effect not stated beside the values
# Conditions: 10 mM as filed; unlikely as a test dose
row,SMILES,Percent Effect [%]
1,Cc1ncsc1C(=O)Nc1ccccn1,6.488
2,CN1CCC(Cc2cc(N(C)C)ncn2)C1 (configuration not stated),2.45
3,Cc1nc(C(C)N2Cc3ncccc3C2=O)cs1 (configuration not stated),12.56
4,Cc1nn(-c2ccc(F)cc2)c2[nH]nc(N)c12,67.22
5,Cn1cc(S(=O)(=O)NCC(C)(O)c2ccsc2)cn1 (configuration not stated),-58.46
6,CCc1cc(NCCS(=O)(=O)N(C)C)nc(N2CCOCC2)n1,22.77
7,CCc1cc(NCc2ccccc2CN2CCCC2)n2ncnc2n1,-6.247
8,CS(=O)(=O)N1CCC(OCCCc2ccccc2)C1 (configuration not stated),18.05
9,CCOCC(O)CN1CCN(C(=O)c2ccc(N(C)C)nc2)CC1 (configuration not stated),18.97
10,Cl.O=C(NCCn1nc(C2CCNC2)c2cccnc21)C1CC1 (configuration not stated),-8.257
11,CS(=O)(=O)NC[C@]12COC[C@H]1CN(C(=O)C1CC=CC1)C2,-4.911
12,O=S(=O)(NC1CCCCC12OCCO2)c1cc(F)cc(F)c1 (configuration not stated),56.69
13,Clc1ccc(COCC2CCN(Cc3ccccn3)CC2)cc1.O=C(O)C(=O)O,33.78
14,Cc1csc(CN(C)c2cc(C)nc3c(C)c(C)nn23)n1,39.72
15,COc1ccc(NC(=O)CCn2nc(-c3cccs3)oc2=O)cc1OC,-4.295
16,CCCc1cc(=O)n(CC(=O)NCCOC)c(-n2nc(C)cc2C)n1,61.91
17,CC[C@H](N)C(=O)Nc1nn(CC(F)(F)F)c2cc(OC(C)C)ccc12,15.83
18,O=C(NC[C@]12COC[C@H]1CN(CC1CCOCC1)C2)c1ccccc1.O=C(O)C(F)(F)F,14.72
19,O=C(Nc1nc2c(s1)CN(S(=O)(=O)C1CC1)CC2)c1cccc(Cl)c1,52.55
20,CCCc1nc2c(c(C)c(C)n2Cc2cccnc2)c(N)c1CC,0.8008
21,Cc1ccc(-c2cc(N)c(=O)n(CC(=O)NC3CCCCC3)n2)s1,21.23
22,O=C(O)C(F)(F)F.O=C1[C@H]2CN(CC3CC3)C[C@H]2CN1Cc1cccc(F)c1,9.244
23,COc1ccccc1NC(=O)c1ccc(C)n1C,27.91

row,SMILES,Percent Effect [%]
1,OCCN1CCN(Cc2cc(Cl)cc3cccnc23)CC1,-20.78
2,CCOC(=O)C1(Cc2ccccc2-c2ccccc2OC)CCNCC1.Cl,1.496
3,Cc1n[nH]c(C)c1NC(=O)C1CCCN(C(=O)NCC(C)C)C1 (configuration not stated),-0.6091
4,Cc1ccc(-c2nnc(CNCCn3cc(C)cn3)o2)cc1,51.67
5,C1CC(CN2C[C@H]3CC[C@@H]2CN(Cc2noc(C4CCCC4)n2)C3)C1,50.34
6,CNc1snc(C)c1C(=O)N1CCCC(n2cc(C)cn2)C1 (configuration not stated),-17.18
7,O=C(CCc1nnc(-c2ccsc2)o1)NCC1CCN(C2CC2)C1 (configuration not stated),-9.076
8,CN(C)S(=O)(=O)N1CCCCCC1c1cc(-c2ccc(F)cc2)no1 (configuration not stated),73.32
9,c1ccc(Cn2cccn2)c(CNCC2CNc3ccnn3C2)c1 (configuration not stated),-42.61
10,COc1c(CNCc2nnc3n2CCCCC3)c(C(C)C)nn1C.Cl,-4.214
11,CCn1nc(C)c2ncnc(N(C)C)c21,-48.95
12,O=C(c1ccccc1F)N1CC[C@@H]2CN(c3ncccn3)CCO[C@@H]2C1,12.82
13,Cc1cnn(CCNCc2ccc(OCc3csc(C)n3)cc2)c1,22
14,N#CCCCn1nnnc1Cc1ccc(Br)cc1,19.45
15,Cc1nnc(NCc2ccc(N3CCC(CO)CC3)cc2)c(C#N)c1C,-12.64
16,CN(CCc1nc2ccccc2c(=O)[nH]1)CCC(F)(F)F,95.2
17,Cc1ccc(C(=O)N2CC(=O)N(Cc3ccco3)CC(O)C2)cc1 (configuration not stated),7.151
18,Cc1ccc(C)c(CNC(=O)NC(C)(C(=O)O)c2ccco2)c1 (configuration not stated),50.37
19,CNC(=O)c1sc2ccccc2c1C1CCN(c2nc(C)cc(C)n2)C1 (configuration not stated),14.17
20,NCCc1n[nH]c(=O)n1-c1cccc(Cl)c1Cl,-33.73
21,Cc1ncsc1CNc1cccc(OCCN2CCCC2)c1,16.77
22,Cn1c(NCc2ccc(C(N)=O)cc2)nc2cc(Cl)ccc21,60.39
23,Cc1ccc(CN(CC(=O)NCC2CCOC2)c2ccc(F)cc2)o1 (configuration not stated),104.7

row,SMILES,Percent Effect [%]
1,CCNC(c1ccc(CC)cc1)c1cccnc1 (configuration not stated),-41.16
2,CCOc1ccc(NC(=O)N2CCOC(C(N)=O)C2)cc1C (configuration not stated),-10.8
3,CN(C)c1nccc(N2CCO[C@H]3CN(Cc4ccsc4)C[C@H]32)n1.O=C(O)C(F)(F)F,57.1
4,Cc1csc(C(C)(C)NCCOc2ccc(CC#N)cc2)n1,-14.48
5,CN(C)[C@@H]1CCN(C(=O)c2cccn2C)[C@H]1Cc1cnn(C)c1.O=C(O)C(F)(F)F,-22.73
6,CCN(C)c1ncnc2c1CCN(S(=O)(=O)c1ccccc1)CC2.O=C(O)C(F)(F)F,2.965
7,NC(=O)CN1CCCC(c2cncc(Nc3ncccn3)n2)C1 (configuration not stated),28.6
8,N#Cc1cccnc1OC1CCN(C(=O)c2cc(C3CC3)on2)CC1,39.39
9,CCc1cc(C(C)Nc2nc(-c3cccnc3)nc3c2CNC3)on1 (configuration not stated),9.073
10,Cc1nc(-c2cccc(N3CCC(NC4CCOCC4)CC3)c2)cs1,35.61
11,CC(C)CN1Cc2nc(N)ncc2C1=O,0.3963
12,Cn1ccc(NC(=O)Cc2ccccc2F)n1,-2.791
13,COc1ccc(OCc2cc(C(=O)N3CCOCC3)n[nH]2)c(Cl)c1,19.45
14,COCCOCCCNC(=O)c1cc(Cl)cc2cccnc12,14.25
15,Cc1nc(C)n(CCC(=O)NCC2CCCOC2)n1 (configuration not stated),20.26
16,CC(=O)N1CC[C@@H]2O[C@@H](COCC(=O)N3CCCC3)CC[C@@H]21,-45.3
17,Cn1ncc2c(NCC3CCCN3c3cccnn3)ncnc21 (configuration not stated),19.68
18,Cc1cccc(NC2CCN(C(=O)Nc3cccc4[nH]ccc34)CC2)n1,103.5
19,CCc1ccccc1-c1cc(C)nc(N)n1,13.97
20,Cc1nc(C2CCCNC2)cc(N(C)CCc2ccccc2)n1 (configuration not stated),0.6184
21,CNc1ccc(C2CN(c3cc(C)ncn3)CCO2)nc1 (configuration not stated),34.11
